# Laboratory results published in PubChem BioAssay (NCI).
# Compounds without any hit were thinned out: in the full panel of roughly 79,000, 15% have a hit. Unmarked numbers belong to inactive results. Active and inactive are the calls of the source. No stated cut-off is given here; in the data, active means growth inhibition above about 70%; inactive means the rest.
# Assay: NCI Yeast Anticancer Drug Screen. Data for the sgs1 mgt1 strain (AID 161);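 further: 0% = growth of cultures given vehicle only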
# Conditions: S. cerevisiae sgs1 mgt1 strain, at 50.0 µM (retest, dose inferred, filed as 5.0), stronger effect = higher value
# Outline: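 This yeast growth screen uses a strain with defined DNA-repair lesions; compound-treated growth is compared with vehicle-treated growth.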
row,SMILES,growth inhibition
1,COc1ccc2nc3cccc([N+](=O)[O-])c3c(NCCNCCN(C)C)c2c1,93% (active)
2,Cc1cccc(/C=N/NC(=S)NC2CCCCC2)n1,51%
3,COC(=O)C(=O)c1c(-c2ccc(Cl)c(Cl)c2)[nH]c2[nH]n(-c3ccccc3)c(=O)c2c1=O,83% (active)
4,c1ccc([P+](CCN2Cc3ccccc3C2)(c2ccccc2)c2ccccc2)cc1,97% (active)
5,Cc1cc(C)c2[s+]snc2c1,31%
6,CC(C)(Br)C(=O)/C=C/c1ccccc1,92% (active)
7,Cc1ccc(S(=O)(=O)NC(=O)C2C(=O)CC3(CCCCC3)CC2=O)cc1,21%
8,NC(=S)N1N=C2c3ccccc3CC[C@H]2[C@@H]1c1ccc(Cl)cc1,79% (active)
9,O=[N+]([O-])/C=C/c1cc2ccc3ccccc3c2[nH]1,97% (active)
10,O=C1C(=C2CCCC2)CCC1CN1CCCCC1 (configuration not stated),57%
11,OC(CC(O)(C(F)(F)F)C(F)(F)F)c1ccc(C(O)CC(O)(C(F)(F)F)C(F)(F)F)cc1 (configuration not stated),100% (active)
12,COc1cc2c(cc1OC)[C@@H](Nc1ccc(C#N)cc1)C1COC(=O)[C@@H]1C2c1cc(OC)c(O)c(OC)c1 (some centres not stated),96% (active)
13,O=c1cccccc1[O-].O=c1cccccc1[O-].O=c1cccccc1[O-].[Eu+3],65%
14,O=C1c2ccccc2C(=O)c2sc(Nc3ccccc3Cl)nc21,100% (active)
15,NC(CCCCCCCCCCCCC(N)C(=O)c1ccccc1)C(=O)c1ccccc1 (configuration not stated),94% (active)
16,CC1=C(C)C(=O)C2=C(OCCO2)C1=O,21%
17,c1ccc(-c2cc(C3CO3)c3ccccc3n2)cc1 (configuration not stated),80% (active)
18,S=C1C(=Nc2ccccc2)N(c2ccccc2)/C(=N\c2ccccn2)N1c1ccccc1,98% (active)

row,SMILES,growth inhibition
1,CCC(OC(C)=O)C1CC(C(C)C)CCC1C (configuration not stated),39%
2,CC(C)=CCc1c2c(c(O)c3c(=O)c(-c4ccc(O)c(O)c4)coc13)C=CC(C)(C)O2,93% (active)
3,O=C(NC(N1CCN(c2cc3c(cc2F)c(=O)c(C(=O)O)cn3C2CC2)CC1)(C(F)(F)F)C(F)(F)F)c1ccccc1,25%
4,Fc1cc(F)c(F)c(S)c1F,89% (active)
5,COc1ccc2cc3c4cc5c(cc4cc[n+]3cc2c1OC)OCO5,97% (active)
6,CCCCCCCCNCCCCCCCC,100% (active)
7,Nc1cc(Cl)ccc1Nc1ccccc1,91% (active)
8,O=C(/C(=C/c1ccc(O)cc1)c1ccccc1)c1ccccc1,97% (active)
9,O=Cc1ccccc1C=O,43%
10,C1=CCN([B-](c2ccccc2)[C+]2CCCCC2)C=C1,92% (active)
11,CC/C(=C(\c1ccccc1)c1ccc(OCC[N+](C)(C)C)cc1)c1ccccc1,74% (active)
12,O=S(=O)(c1cccc(C(F)(F)F)c1)N1c2ccccc2-n2cccc2C1c1cccnc1 (configuration not stated),98% (active)
13,Nc1ccc2c(c1)C(=O)c1c(F)cccc1-2,-28%
14,CN(C)/C(=N/C(=S)Nc1ccccc1)SCc1ccccc1,91% (active)
15,CCN(CC)C(=S)N/N=C(\C)c1ccccc1O,95% (active)
16,CC(C)OC(=O)NNc1cc(Cl)ccc1Cl,48%
17,CC(C)CCC[C@@H](C)[C@H]1CC[C@H]2[C@@H]3CC[C@H]4C[C@H](N)CC[C@]4(C)[C@H]3CC[C@]12C,53%
18,O=C1c2ccccc2-c2ccc(N=Cc3ccccc3)cc21,27%

# Same assay, conditions: S. cerevisiae sgs1 mgt1 strain, at 50.0 µM, stronger effect = higher value
row,SMILES,growth inhibition
1,COc1ccc2nc3cccc([N+](=O)[O-])c3c(NCCNCCN(C)C)c2c1,68.2%
2,Cc1cccc(/C=N/NC(=S)NC2CCCCC2)n1,70.8% (active)
3,COC(=O)C(=O)c1c(-c2ccc(Cl)c(Cl)c2)[nH]c2[nH]n(-c3ccccc3)c(=O)c2c1=O,43%
4,c1ccc([P+](CCN2Cc3ccccc3C2)(c2ccccc2)c2ccccc2)cc1,82% (active)
5,Cc1cc(C)c2[s+]snc2c1,79% (active)
6,CC(C)(Br)C(=O)/C=C/c1ccccc1,91.3% (active)
7,Cc1ccc(S(=O)(=O)NC(=O)C2C(=O)CC3(CCCCC3)CC2=O)cc1,-16.6%
8,NC(=S)N1N=C2c3ccccc3CC[C@H]2[C@@H]1c1ccc(Cl)cc1,84.8% (active)
9,O=[N+]([O-])/C=C/c1cc2ccc3ccccc3c2[nH]1,98.7% (active)
10,O=C1C(=C2CCCC2)CCC1CN1CCCCC1 (configuration not stated),58.9%
11,OC(CC(O)(C(F)(F)F)C(F)(F)F)c1ccc(C(O)CC(O)(C(F)(F)F)C(F)(F)F)cc1 (configuration not stated),99.5% (active)
12,COc1cc2c(cc1OC)[C@@H](Nc1ccc(C#N)cc1)C1COC(=O)[C@@H]1C2c1cc(OC)c(O)c(OC)c1 (some centres not stated),88% (active)
13,O=c1cccccc1[O-].O=c1cccccc1[O-].O=c1cccccc1[O-].[Eu+3],89.7% (active)
14,O=C1c2ccccc2C(=O)c2sc(Nc3ccccc3Cl)nc21,93.7% (active)
15,NC(CCCCCCCCCCCCC(N)C(=O)c1ccccc1)C(=O)c1ccccc1 (configuration not stated),-12.2%
16,CC1=C(C)C(=O)C2=C(OCCO2)C1=O,29.8%
17,c1ccc(-c2cc(C3CO3)c3ccccc3n2)cc1 (configuration not stated),95.5% (active)
18,S=C1C(=Nc2ccccc2)N(c2ccccc2)/C(=N\c2ccccn2)N1c1ccccc1,98% (active)

row,SMILES,growth inhibition
1,CCC(OC(C)=O)C1CC(C(C)C)CCC1C (configuration not stated),21.8%
2,CC(C)=CCc1c2c(c(O)c3c(=O)c(-c4ccc(O)c(O)c4)coc13)C=CC(C)(C)O2,87.5% (active)
3,O=C(NC(N1CCN(c2cc3c(cc2F)c(=O)c(C(=O)O)cn3C2CC2)CC1)(C(F)(F)F)C(F)(F)F)c1ccccc1,11.2%
4,Fc1cc(F)c(F)c(S)c1F,83.7% (active)
5,COc1ccc2cc3c4cc5c(cc4cc[n+]3cc2c1OC)OCO5,93.3% (active)
6,CCCCCCCCNCCCCCCCC,99.5% (active)
7,Nc1cc(Cl)ccc1Nc1ccccc1,83.5% (active)
8,O=C(/C(=C/c1ccc(O)cc1)c1ccccc1)c1ccccc1,93% (active)
9,O=Cc1ccccc1C=O,40.3%
10,C1=CCN([B-](c2ccccc2)[C+]2CCCCC2)C=C1,99.2% (active)
11,CC/C(=C(\c1ccccc1)c1ccc(OCC[N+](C)(C)C)cc1)c1ccccc1,91.3% (active)
12,O=S(=O)(c1cccc(C(F)(F)F)c1)N1c2ccccc2-n2cccc2C1c1cccnc1 (configuration not stated),96.8% (active)
13,Nc1ccc2c(c1)C(=O)c1c(F)cccc1-2,15.5%
14,CN(C)/C(=N/C(=S)Nc1ccccc1)SCc1ccccc1,99% (active)
15,CCN(CC)C(=S)N/N=C(\C)c1ccccc1O,94% (active)
16,CC(C)OC(=O)NNc1cc(Cl)ccc1Cl,44.2%
17,CC(C)CCC[C@@H](C)[C@H]1CC[C@H]2[C@@H]3CC[C@H]4C[C@H](N)CC[C@]4(C)[C@H]3CC[C@]12C,-1.6%
18,O=C1c2ccccc2-c2ccc(N=Cc3ccccc3)cc21,36.9%
